The values below come from ChEMBL document CHEMBL3988442, “University of Dundee, Small-Polar-MMV Screening Library” (2021).

Holding throughout (parameters): scale not given: direction of the effect not stated beside the values
The target of experiment [1] is Protein translocase subunit SecA (Escherichia coli (strain K12)) (UniProt P10408). As to the kind of experiment: Assay to Identify E. coli SecA ATPase Inhibitors. Format: functional. The note with it: 30 µM.
The target of experiment [2] is T1, Ubiquitin-activating enzyme e1, putative (Leishmania donovani (strain BPK282A1)) (UniProt E9BSI1).
T1 sequence (whole entry): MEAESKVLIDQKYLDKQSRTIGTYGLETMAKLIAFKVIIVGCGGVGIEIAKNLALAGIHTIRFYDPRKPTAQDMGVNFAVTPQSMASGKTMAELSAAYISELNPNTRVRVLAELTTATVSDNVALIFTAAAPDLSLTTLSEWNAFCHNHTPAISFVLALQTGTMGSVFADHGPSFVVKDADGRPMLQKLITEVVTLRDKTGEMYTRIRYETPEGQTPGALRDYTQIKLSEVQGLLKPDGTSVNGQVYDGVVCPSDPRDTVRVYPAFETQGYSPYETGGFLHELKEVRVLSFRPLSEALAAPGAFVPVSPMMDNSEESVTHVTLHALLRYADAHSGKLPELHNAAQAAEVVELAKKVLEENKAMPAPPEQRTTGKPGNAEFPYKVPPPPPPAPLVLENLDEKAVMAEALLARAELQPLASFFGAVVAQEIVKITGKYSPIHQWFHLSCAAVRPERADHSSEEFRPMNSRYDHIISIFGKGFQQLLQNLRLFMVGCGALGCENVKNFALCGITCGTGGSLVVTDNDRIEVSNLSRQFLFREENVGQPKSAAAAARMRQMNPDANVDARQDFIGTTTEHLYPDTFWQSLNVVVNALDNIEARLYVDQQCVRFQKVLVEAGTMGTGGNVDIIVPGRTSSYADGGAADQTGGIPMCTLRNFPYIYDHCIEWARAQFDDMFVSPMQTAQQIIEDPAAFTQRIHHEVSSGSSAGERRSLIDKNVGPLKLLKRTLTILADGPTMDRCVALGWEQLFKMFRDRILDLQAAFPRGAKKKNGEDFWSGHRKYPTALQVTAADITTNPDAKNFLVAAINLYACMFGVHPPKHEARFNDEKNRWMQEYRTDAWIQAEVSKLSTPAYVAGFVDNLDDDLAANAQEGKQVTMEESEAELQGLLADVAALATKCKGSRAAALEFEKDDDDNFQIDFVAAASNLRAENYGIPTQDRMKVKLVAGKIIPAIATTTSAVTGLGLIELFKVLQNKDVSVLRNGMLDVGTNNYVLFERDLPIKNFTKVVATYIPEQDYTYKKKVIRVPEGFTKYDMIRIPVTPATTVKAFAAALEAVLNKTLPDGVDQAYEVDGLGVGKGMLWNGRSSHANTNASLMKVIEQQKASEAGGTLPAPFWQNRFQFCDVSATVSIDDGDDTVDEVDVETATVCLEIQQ
The experiment is described as follows: Leishmania donovani Ubiquitin Activating Enzyme (LdE1). The format is functional. The following applies: 30 µM.

Experiment [3] concerns the target AMP-activated protein kinase, AMPK (Homo sapiens) (UniProt P54646+O43741+P54619+Q9UGJ0+Q9Y478+Q13131+Q9UGI9). The experiment is described as follows: AMP-dependent Kinase enzyme assay. An in vitro enzyme assay that detects ADP turnover that is directly proportional to AMPK activity. This uses naive AMPK that is activated during the assay with MK-8722. The format is functional. The note with it: 30 µM.

Experiment [4] has as its target Sialic acid-binding Ig-like lectin 9 (Homo sapiens) (UniProt Q9Y336). As to the kind of experiment: Hs-Siglec9 ALPHAscreen SOP 20170721. The following applies: 10 µM. On the technique in general: Alpha assays give light when donor and acceptor beads are brought close together.
The test system of experiment [5] is Trypanosoma cruzi. The experiment is described as follows: Trypanosoma cruzi phosphomannomutase and mannose-1-phosphate guanylyltransferase assay. Format: functional. The following applies: 10 µM.
For experiment [6], the target named is T2, Arginase-2, mitochondrial (Homo sapiens) (UniProt P78540).
T2 sequence (whole entry): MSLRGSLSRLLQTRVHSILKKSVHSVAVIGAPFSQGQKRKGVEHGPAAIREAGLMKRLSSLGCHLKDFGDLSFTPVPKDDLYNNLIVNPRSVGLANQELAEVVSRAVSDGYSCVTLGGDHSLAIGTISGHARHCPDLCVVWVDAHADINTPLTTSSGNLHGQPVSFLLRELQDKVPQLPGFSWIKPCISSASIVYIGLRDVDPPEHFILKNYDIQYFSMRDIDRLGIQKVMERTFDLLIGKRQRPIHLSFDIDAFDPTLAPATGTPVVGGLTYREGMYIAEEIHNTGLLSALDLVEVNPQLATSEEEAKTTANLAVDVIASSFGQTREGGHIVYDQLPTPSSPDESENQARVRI
As to the kind of experiment: in vitro enzyme assay to detect the production of urea directly proportional to the activity of Arginase II. Also: in the data most compounds retested in dose-response had high values. The format is functional. The following applies: 33.3 µM.

For experiment [7], the target named is T3, Proteasome subunit beta (Trypanosoma cruzi) (UniProt O96673).
T3 sequence (whole entry): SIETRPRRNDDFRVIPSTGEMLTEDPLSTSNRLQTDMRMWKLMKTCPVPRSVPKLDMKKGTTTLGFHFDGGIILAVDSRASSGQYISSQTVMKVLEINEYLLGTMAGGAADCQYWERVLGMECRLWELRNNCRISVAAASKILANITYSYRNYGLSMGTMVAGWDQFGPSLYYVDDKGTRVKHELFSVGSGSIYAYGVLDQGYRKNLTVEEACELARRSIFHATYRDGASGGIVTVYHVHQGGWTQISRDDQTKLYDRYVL
As to the kind of experiment: Trypanosoma cruzi proteasome chymotrypsin-like activity (TcProtChymo) assay. Also: in the data most compounds retested in dose-response had high values. The format is functional. The note with it: 9.37 µM.

The species named for experiment [8] is Homo sapiens. The experiment is described as follows: To identify inhibition of the IFN signalling (Jak-Stat) pathway via expression of an eGFP reporter gene under the control of an IFN-stimulated response element (ISRE) containing MxA promoter. The note with it: 30 µM. Format: functional.
The target of experiment [9] is T4, Tyrosyl-tRNA synthetase, putative (Trypanosoma cruzi (strain CL Brener)) (UniProt Q4DSP6).
T4 sequence (whole entry): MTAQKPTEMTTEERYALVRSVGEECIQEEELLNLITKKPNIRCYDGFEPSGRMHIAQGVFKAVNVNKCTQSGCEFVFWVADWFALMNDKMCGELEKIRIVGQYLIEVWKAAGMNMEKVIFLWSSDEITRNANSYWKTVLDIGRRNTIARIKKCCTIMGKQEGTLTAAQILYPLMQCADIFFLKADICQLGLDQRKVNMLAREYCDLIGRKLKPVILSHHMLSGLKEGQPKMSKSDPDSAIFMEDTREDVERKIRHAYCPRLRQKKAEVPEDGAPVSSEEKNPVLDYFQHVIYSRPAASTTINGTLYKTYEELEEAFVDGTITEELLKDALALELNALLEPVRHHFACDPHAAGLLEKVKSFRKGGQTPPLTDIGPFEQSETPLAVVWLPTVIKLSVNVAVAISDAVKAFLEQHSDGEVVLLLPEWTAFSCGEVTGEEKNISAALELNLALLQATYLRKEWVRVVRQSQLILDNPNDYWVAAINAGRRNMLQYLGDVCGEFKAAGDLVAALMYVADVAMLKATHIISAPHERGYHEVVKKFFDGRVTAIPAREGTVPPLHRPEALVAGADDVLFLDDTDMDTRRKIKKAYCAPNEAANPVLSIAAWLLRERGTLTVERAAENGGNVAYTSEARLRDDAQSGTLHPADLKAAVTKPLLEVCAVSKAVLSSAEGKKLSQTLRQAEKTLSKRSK
The experiment is described as follows: Trypanosoma cruzi tyrosyl tRNA synthetase (TcYRS) _High Tyrosine SOP. Also: in the data most compounds retested in dose-response had high values. Format: functional. The note with it: 30 µM.

Experiment [10] deals with T4, Tyrosyl-tRNA synthetase, putative (Trypanosoma cruzi (strain CL Brener)). The experiment is described as follows: Trypanosoma cruzi tyrosyl tRNA synthetase (TcYRS) SOP. Format: functional. The note with it: 30 µM.
The target of experiment [11] is Chromo domain-containing protein 1 (Saccharomyces cerevisiae (strain ATCC 204508 / S288c) (Baker's yeast)) (UniProt P32657). As to the kind of experiment: ScCHD-1 Enzyme Inhibition Assay. Also: in the data most compounds retested in dose-response had high values. Format: functional. The following applies: 30 µM.
Sequence of Chromo domain-containing protein 1 (Saccharomyces cerevisiae (strain ATCC 204508 / S288c) (Baker's yeast)) (P32657 whole entry, the tested form may be a part): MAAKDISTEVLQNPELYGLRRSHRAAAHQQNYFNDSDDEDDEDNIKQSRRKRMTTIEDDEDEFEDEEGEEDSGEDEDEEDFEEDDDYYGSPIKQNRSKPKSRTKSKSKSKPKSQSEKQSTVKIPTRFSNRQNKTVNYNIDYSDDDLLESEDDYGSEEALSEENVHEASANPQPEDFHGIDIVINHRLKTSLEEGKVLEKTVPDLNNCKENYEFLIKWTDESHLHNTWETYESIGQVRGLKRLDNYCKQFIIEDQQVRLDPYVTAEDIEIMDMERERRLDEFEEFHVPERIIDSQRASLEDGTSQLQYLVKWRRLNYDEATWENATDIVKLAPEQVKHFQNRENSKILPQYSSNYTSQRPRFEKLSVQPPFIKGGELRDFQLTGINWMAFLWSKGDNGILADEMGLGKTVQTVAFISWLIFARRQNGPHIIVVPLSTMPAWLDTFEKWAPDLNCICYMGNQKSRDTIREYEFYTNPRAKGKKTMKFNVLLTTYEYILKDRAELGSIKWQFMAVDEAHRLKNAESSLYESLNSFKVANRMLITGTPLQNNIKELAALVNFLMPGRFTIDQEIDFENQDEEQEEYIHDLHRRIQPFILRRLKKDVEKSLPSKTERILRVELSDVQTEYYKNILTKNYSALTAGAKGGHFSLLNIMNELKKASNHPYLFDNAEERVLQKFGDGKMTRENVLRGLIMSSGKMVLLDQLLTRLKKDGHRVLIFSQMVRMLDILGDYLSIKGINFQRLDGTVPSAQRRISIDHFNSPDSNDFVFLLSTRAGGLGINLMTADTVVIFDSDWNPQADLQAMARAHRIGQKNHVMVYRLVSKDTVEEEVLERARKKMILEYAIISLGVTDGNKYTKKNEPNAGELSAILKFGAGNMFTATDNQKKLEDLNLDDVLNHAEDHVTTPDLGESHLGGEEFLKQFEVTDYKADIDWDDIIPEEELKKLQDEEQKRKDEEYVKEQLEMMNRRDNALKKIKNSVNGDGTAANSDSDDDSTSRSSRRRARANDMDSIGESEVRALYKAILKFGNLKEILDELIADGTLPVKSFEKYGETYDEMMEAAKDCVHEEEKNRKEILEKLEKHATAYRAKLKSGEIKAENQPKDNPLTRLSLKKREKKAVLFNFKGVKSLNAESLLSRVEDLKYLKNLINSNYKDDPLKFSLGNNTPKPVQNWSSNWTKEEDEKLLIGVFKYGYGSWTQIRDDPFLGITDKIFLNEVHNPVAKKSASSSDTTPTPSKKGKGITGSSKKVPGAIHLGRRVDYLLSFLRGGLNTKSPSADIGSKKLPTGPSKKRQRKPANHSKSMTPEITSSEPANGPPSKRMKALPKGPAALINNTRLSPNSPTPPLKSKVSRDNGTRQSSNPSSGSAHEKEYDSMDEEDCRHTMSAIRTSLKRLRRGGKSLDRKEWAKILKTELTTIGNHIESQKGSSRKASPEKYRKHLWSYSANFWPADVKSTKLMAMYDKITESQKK

For some of these results: Results with a measured potency or affinity are listed apart.

Sequence of Sialic acid-binding Ig-like lectin 9 (Homo sapiens) (Q9Y336 whole entry): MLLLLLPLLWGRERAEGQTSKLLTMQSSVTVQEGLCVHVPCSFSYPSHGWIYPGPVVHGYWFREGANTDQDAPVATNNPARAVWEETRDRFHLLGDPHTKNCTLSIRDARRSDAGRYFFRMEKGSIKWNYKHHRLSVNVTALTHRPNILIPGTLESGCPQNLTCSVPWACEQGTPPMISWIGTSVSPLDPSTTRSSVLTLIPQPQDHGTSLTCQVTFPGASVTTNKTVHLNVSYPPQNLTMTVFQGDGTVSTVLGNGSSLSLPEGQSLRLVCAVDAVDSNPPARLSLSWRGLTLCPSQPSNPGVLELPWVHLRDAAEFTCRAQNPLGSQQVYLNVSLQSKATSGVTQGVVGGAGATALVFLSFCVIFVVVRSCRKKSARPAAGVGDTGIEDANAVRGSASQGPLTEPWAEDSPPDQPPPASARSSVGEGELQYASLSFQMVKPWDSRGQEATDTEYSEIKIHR
Sequence of Protein translocase subunit SecA (Escherichia coli (strain K12)) (P10408 whole entry): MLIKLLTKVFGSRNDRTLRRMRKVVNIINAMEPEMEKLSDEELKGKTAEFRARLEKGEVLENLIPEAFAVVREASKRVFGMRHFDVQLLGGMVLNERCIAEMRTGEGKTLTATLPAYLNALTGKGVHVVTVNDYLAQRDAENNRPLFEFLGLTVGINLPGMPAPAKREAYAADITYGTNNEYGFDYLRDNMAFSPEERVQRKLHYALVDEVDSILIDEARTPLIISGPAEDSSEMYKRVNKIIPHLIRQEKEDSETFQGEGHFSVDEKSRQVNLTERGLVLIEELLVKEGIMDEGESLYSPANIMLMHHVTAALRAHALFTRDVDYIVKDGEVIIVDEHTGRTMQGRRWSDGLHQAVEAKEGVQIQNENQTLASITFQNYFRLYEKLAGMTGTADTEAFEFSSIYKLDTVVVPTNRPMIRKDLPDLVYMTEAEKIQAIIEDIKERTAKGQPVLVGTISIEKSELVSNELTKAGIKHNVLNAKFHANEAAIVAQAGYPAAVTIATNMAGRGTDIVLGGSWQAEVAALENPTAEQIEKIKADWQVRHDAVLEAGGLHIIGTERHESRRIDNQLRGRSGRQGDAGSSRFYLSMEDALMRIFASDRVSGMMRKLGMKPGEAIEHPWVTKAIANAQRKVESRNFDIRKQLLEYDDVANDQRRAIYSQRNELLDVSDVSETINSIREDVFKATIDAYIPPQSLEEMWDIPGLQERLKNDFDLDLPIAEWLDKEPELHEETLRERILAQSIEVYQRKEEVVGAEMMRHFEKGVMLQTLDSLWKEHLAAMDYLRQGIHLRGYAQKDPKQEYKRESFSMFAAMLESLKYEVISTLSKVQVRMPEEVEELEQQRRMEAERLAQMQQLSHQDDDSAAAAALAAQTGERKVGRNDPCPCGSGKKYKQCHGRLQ

As to `Cn1cnc2c1C(COCC1CCOCC1)CN(C(=O)c1ccoc1)C2` (stereo unspecified), the Percent Effect in experiment [1] was 1.37%; in experiment [2], 18.7%; in experiment [3], 4.82%; in [4], -8.07%; in [5], 1.38%; in experiment [6], -1.63%. In addition, the Percent Effect in experiment [7] is 14.5%; in experiment [8] it was -17.8%; in experiment [9] it was 1.06%; in experiment [10], 6.41%; in [11] it was -5.31%.
For the compound `CN(Cc1cc(-c2ccccc2)no1)C1CCCN(c2cccnn2)C1` (stereo unspecified), the Percent Effect in [1] was -6.51%; in experiment [2], -20.8%; in experiment [3], 0.498%; in experiment [4], 15.7%; in experiment [5], -3.93%; in [6], -3.2%. For the same compound, the Percent Effect in experiment [7] was determined as 2.37%; in experiment [8], 7.74%; in experiment [9], 15.5%; in [10], 14.6%; in [11], 18.5%.
As to `CCNc1cc2c(nn1)CCN(C(=O)c1cccc3c1OCCO3)C2`, the Percent Effect in [1] is -5.14%; in experiment [2] it was 7.79%; in [3], -15.3%; in experiment [4], 14.1%; in experiment [5] it was 5.99%; in experiment [6], -6.76%. For the same compound, the Percent Effect in experiment [7] is 15.4%; in experiment [8], 1.1%; in experiment [9], 5.83%; in experiment [10], 14.6%; in experiment [11] it was -10.8%.
In the case of `O=C(Nc1ccccc1)c1nn(C2CCS(=O)(=O)C2)c2c1CCCC2` (stereo unspecified), the Percent Effect was -4.15% in experiment [1]; 5.26% in experiment [2]; 5.68% in experiment [3]; 0.438% in [4]; -1.07% in [5]; -2.37% in [6]. The Percent Effect is 10.3% in [7]; 8.39% in [8]; 1.06% in experiment [9]; 10.4% in experiment [10]; -4.11% in experiment [11].
With `Cn1c(CC2CCS(=O)(=O)C2)nnc1SCCOc1ccccc1F` (stereo unspecified), the Percent Effect in experiment [1] was -0.675%; in [2], 2.7%; in experiment [3], 2.63%; in [4], 12.8%; in experiment [5] it was 2.64%; in experiment [6], 30.5%. In addition, the Percent Effect in experiment [7] was 2.15%; in experiment [8] it was -9.3%; in experiment [9], -2.15%; in experiment [10], 6.17%; in experiment [11], -9.15%.
For the compound `COC(=O)C1CCN(c2cncc(-n3nc(C)cc3C)n2)CC1`, the Percent Effect was -4% in [1]; 0% in experiment [2]; 4.1% in [3]; 5.66% in experiment [4]; -7.03% in experiment [5]; 4.17% in experiment [6]. Also, the Percent Effect is 15.6% in experiment [7]; 12.6% in experiment [8]; 3.96% in [9]; 3.66% in experiment [10]; -8.43% in experiment [11].
On to `CCn1c(CN(C)C)nnc1C1CCN(c2ccnc(C)c2)CC1`, for which the Percent Effect in [1] was -0.496%; in experiment [2], 6.94%; in experiment [3] it was -2.58%; in experiment [4], -2.36%; in experiment [5], -1.85%; in experiment [6], 2.65%. Moreover, the Percent Effect in experiment [7] was 21.1%; in [8], -1.07%; in experiment [9] it was 5.26%; in experiment [10], 5.13%; in experiment [11], -1.27%.
`CS(=O)(=O)NCc1nnc2n1CCN(Cc1cccs1)C2`: the Percent Effect in experiment [1] was -3.62%; in [2], 2.7%; in experiment [3], 7.63%; in experiment [4], -1.91%; in experiment [5], 0.684%; in [6] it was -3.5%. The Percent Effect in experiment [7] came to 13.5%; in [8] it was 6.95%; in experiment [9] it was 5.41%; in experiment [10] it was 12.8%; in [11], 3.73%.
On to `COCc1nc(N(C)C)ncc1C(=O)NC(C)C`, for which the Percent Effect in experiment [1] was -5.73%; in [2] it was -1.33%; in [3], 4.52%; in experiment [4], -0.683%; in [5] it was -3.54%; in experiment [6] it was -2.99%. The Percent Effect in experiment [7] was 4.07%; in experiment [8] it was -5.53%; in [9], 2.12%; in [10], -2.56%; in [11], -0.879%.
In the case of `Cc1cc(C)n(CC2CCCN2C(=O)c2ccc3[nH]nnc3c2)n1` (stereo unspecified), the Percent Effect is -4.12% in experiment [1]; 5.48% in [2]; 5.75% in experiment [3]; 0.134% in experiment [4]; -2.35% in [5]; 5.46% in experiment [6]. The Percent Effect is 14.4% in experiment [7]; 4.89% in [8]; 1.07% in experiment [9]; 10% in experiment [10]; -3.11% in [11].
On to `COCCC(=O)N1CC[C@@H](N(C)C)[C@@H]1Cc1ccccc1`, for which the Percent Effect in experiment [1] is -3.9%; in experiment [2], 5.33%; in [3], 10.6%; in experiment [4] it was 4.93%; in [5] it was -0.394%; in experiment [6], -1.17%. Besides, the Percent Effect is 5.37% in experiment [7]; -2.67% in experiment [8]; 5.32% in experiment [9]; 6.41% in [10]; -0.866% in experiment [11].
